Results on four compounds are retold here after PubChem BioAssay (EPA / NIEHS).

Records with an inconclusive call do not appear. Activity calls are given as the source filed them. How the source made its calls, unless noted: active means hit-call score of the fitted dose curve at least 0.9, where 1 is the maximum; inactive means score below 0.9.

Experiment [1] is described as follows: ACEA_ER_80hr: ACEA Biosciences xCELLigence Real-Time Cell Analysis on Estrogen Receptor Agonism for Proliferation (AID 2282667; active means hit-call score of the fitted dose curve at least 0.9, where 1 is the maximum). The following applies: T47D proliferation, impedance (xCELLigence), 80 h. Summed up: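 Real-time impedance growth kinetics of human T-47D breast cells read 80 h after dosing, gain-of-signal fitted relative to DMSO. Compounds: 1:4 serial series, top final concentration 100 uM, n = 2.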

Experiment [2] in a line: ATG_CRE_CIS: Attagene CIS-FACTORIAL HepG2 Assay for human cAMP Responsive Element (CRE) binding protein 3 (AID 2282926). The following applies: HepG2 CRE cis-reporter, Attagene multiplexed mRNA; actives raise or lower the signal. Summed up:
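Multiplexed transcription-unit reporters transfected into HepG2; 24 h dosing; RT-PCR/capillary electrophoresis fluorescence read-out; bidirectional fit vs DMSO.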

Experiment [3] deals with CCAAT/enhancer-binding protein beta (Homo sapiens) (UniProt P17676). Briefly: ATG_C_EBP_CIS: Attagene CIS-FACTORIAL HepG2 Assay for human CCAAT/Enhancer Binding Protein (C/EBP) beta (AID 2282927). The following applies: HepG2 Attagene cis-factorial transcription factor reporter; actives raise or lower the signal. Summed up: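 Endogenous C/EBPb-driven reporter transcripts measured in transfected human HepG2 cells at 24 h via RT-PCR and capillary electrophoresis of labelled fragments. Activity fitted in both directions relative to DMSO baseline.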
Sequence of CCAAT/enhancer-binding protein beta (Homo sapiens) (P17676 whole entry, looked up, the tested form may be a part): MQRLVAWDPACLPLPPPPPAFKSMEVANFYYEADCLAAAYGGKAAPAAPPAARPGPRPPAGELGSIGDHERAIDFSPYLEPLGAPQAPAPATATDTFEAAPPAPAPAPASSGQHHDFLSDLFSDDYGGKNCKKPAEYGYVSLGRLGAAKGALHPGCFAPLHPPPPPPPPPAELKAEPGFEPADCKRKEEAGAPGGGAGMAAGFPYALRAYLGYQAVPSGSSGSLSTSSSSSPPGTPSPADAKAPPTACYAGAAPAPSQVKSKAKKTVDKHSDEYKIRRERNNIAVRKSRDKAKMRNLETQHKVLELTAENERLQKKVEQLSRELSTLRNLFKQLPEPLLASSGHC

Experiment [4] in a line: ATG_CMV_CIS: Attagene CIS-FACTORIAL HepG2 Assay for human CMV (Internal Marker) (AID 2282928).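 Further: endpoint acts as a background internal control marker rather than a target.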 Conditions: HepG2 CMV promoter reporter, transcription factor profiling; actives raise or lower the signal. The gist of the method: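 After transient transfection of HepG2 with reporter transcription units driven by cis-regulatory promoters, cells receive test chemical for 24 h. Labeled reporter amplicons, digested with HpaI, are sized and quantified by capillary electrophoresis against DMSO.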

Experiment [5] can be described thus: ATG_DR4_LXR_CIS: Attagene CIS-FACTORIAL HepG2 Assay for human Liver X Receptor (LXR), DR4 submotif (AID 2282929). Conditions: HepG2 Attagene DR4 cis-reporter, mRNA transcription; actives raise or lower the signal. The gist of the method: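 Transiently transfected HepG2 liver cells; cis-regulated reporters; 24 h dosing. RT-PCR plus CE read-out of reporter mRNA. DMSO baseline, bidirectional curve fitting.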

Experiment [6] addresses Aryl hydrocarbon receptor (Homo sapiens) (UniProt P35869). Briefly: ATG_Ahr_CIS: Attagene CIS-FACTORIAL HepG2 Assay for human Aryl Hydrocarbon Receptor (Ahr) (AID 2282930). Conditions: HepG2 AhR cis-factorial reporter transcription; actives raise or lower the signal. Summed up: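 Reporter mRNA levels, quantified by RT-PCR and fluorescent capillary electrophoresis, reflect endogenous AhR transcriptional activity in HepG2 cells carrying transfected cis-promoter reporter constructs. Readout at 24 h post-dose; gain or loss fitted against DMSO baseline.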

The nature of experiment [7]: ATG_AP_1_CIS: Attagene CIS-FACTORIAL HepG2 Assay for human Activator Protein 1 (AP-1) (AID 2282931). Conditions: HepG2 Attagene cis-factorial AP-1 reporter mRNA; actives raise or lower the signal. The gist of the method: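 We transfected HepG2 cells transiently with a set of cis-regulated reporter transcription units, dosed them for 24 h, and quantified reporter mRNA via RT-PCR and capillary electrophoresis, scoring gain or loss of signal relative to DMSO.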

Experiment [8] can be described thus: ATG_AP_2_CIS: Attagene CIS-FACTORIAL HepG2 Assay for human Activator Protein 2 (AP-2) (AID 2282932). The following applies: HepG2 AP-2 cis-reporter, Attagene transcription factor profiling; actives raise or lower the signal. Summed up: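 Step one: transient transfection of HepG2 with reporter transcription units. Step two: 24 h chemical exposure. Step three: RNA extraction, RT-PCR, labelled fragment analysis by capillary electrophoresis; DMSO serves as baseline.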

The nature of experiment [9]: ATG_BRE_CIS: Attagene CIS-FACTORIAL HepG2 Assay for human Bone Morphogenetic Protein (BMP) Response Element (BRE) (AID 2282933). The following applies: HepG2 BMP response element reporter, Attagene transcription factor profiling; actives raise or lower the signal. The gist of the method: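 Fluorescence-labelled reporter cDNA fragments, separated by capillary electrophoresis, gave the signal for this component of a 52-readout multiplex. HepG2 cells were transfected, exposed to chemicals for 24 h, and compared with DMSO using bidirectional fitting.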

The target in experiment [10] is Retinoic acid receptor alpha (Homo sapiens) (UniProt P10276). Briefly: ATG_DR5_RAR_CIS: Attagene CIS-FACTORIAL HepG2 Assay for human Retinoic Acid Receptor Alpha (RARE), DR5 submotif (AID 2282934). The following applies: HepG2 Attagene cis-factorial RARE DR5 reporter, mRNA; actives raise or lower the signal. The gist of the method: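 Reporter transcripts from a DR5-regulated unit, measured via RT-PCR plus capillary electrophoresis, reflect endogenous RAR activity in transiently transfected human HepG2 liver cells. Exposure lasted 24 h; gain or loss of signal scored against DMSO.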
Sequence of Retinoic acid receptor alpha (Homo sapiens) (P10276 whole entry, looked up): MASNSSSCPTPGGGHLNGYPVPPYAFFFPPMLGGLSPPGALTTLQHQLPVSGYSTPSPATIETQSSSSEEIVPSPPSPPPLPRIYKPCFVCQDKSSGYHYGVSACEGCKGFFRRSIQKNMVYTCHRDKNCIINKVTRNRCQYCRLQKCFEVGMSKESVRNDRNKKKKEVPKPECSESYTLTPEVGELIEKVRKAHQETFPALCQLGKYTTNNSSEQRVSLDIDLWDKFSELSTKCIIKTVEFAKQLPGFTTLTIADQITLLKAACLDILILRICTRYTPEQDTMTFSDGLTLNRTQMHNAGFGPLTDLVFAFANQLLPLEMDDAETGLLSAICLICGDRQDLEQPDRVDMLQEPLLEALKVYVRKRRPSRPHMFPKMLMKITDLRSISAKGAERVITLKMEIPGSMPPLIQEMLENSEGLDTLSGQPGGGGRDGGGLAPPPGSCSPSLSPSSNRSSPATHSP

The target of experiment [11] is Transcription factor E2F1 (Homo sapiens) (UniProt Q01094). Briefly: ATG_E2F_CIS: Attagene CIS-FACTORIAL HepG2 Assay for human E2F Transcription Factor 1 (AID 2282935). The following applies: HepG2 Attagene cis-reporter, E2F reporter RNA transcripts; actives raise or lower the signal. The gist of the method: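 Total RNA from 24 h-treated, reporter-transfected HepG2 cells undergoes DNase I treatment, oligo(dT) reverse transcription, PCR and 6-FAM primer extension before capillary electrophoresis.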
Sequence of Transcription factor E2F1 (Homo sapiens) (Q01094 whole entry, looked up): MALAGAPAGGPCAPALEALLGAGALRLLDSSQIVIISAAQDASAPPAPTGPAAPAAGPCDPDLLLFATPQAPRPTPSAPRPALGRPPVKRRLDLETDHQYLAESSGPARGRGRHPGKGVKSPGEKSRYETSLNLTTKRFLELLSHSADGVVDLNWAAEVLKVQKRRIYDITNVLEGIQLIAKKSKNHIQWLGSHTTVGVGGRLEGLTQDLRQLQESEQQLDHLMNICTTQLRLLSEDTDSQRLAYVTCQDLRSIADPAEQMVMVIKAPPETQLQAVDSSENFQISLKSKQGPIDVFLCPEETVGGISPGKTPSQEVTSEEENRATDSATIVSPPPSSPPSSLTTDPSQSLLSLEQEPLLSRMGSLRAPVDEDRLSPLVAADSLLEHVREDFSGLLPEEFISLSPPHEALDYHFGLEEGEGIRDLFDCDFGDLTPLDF

Experiment [12] is described as follows: ATG_E_Box_CIS: Attagene CIS-FACTORIAL HepG2 Assay for human Enhancer Box (E-box) (AID 2282936). The following applies: HepG2 E-box cis-reporter transcription, actives raise or lower the signal. Summed up:
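DMSO served as negative control and baseline for bidirectional fitting. Human hepatoma HepG2 cells, transiently transfected with cis-reporter constructs, were dosed 24 h; reporter mRNA read by RT-PCR and capillary electrophoresis.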

The nature of experiment [13]: ATG_M_61_CIS: Attagene CIS-FACTORIAL HepG2 Assay for M61 Transcription Factor (Internal Marker) (AID 2282937). The following applies: HepG2 Attagene CIS-FACTORIAL M61 internal marker reporter; actives raise or lower the signal. Summed up:
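Multiplexed reporter mRNA assay, HepG2 human hepatoma cells, 24 h treatment. Signal: FAM-labelled, HpaI-digested RT-PCR fragments by CE. Fit: bidirectional, baseline DMSO.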

Experiment [14] in a line: ATG_EGR_CIS: Attagene CIS-FACTORIAL HepG2 Assay for human Early Growth Response 1 (EGR1) (AID 2282938). Conditions: HepG2 Attagene CIS-FACTORIAL EGR reporter mRNA; actives raise or lower the signal. Summed up:
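Multiplexed cis-reporter system in human hepatoma HepG2 cells, transiently transfected. Cells are dosed for 24 h; reporter transcripts are amplified, fluorescently tagged and sized by capillary electrophoresis, with DMSO as negative control.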

Experiment [15] in a line: ATG_M_19_CIS: Attagene CIS-FACTORIAL HepG2 Assay for M19 Transcription Factor (Internal Marker) (AID 2282939). Conditions: HepG2 Attagene CIS-FACTORIAL M19 internal marker reporter; actives raise or lower the signal. Summed up:
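HepG2, MRTU transient transfection, 24 h dosing. Total RNA → RT-PCR → 6-FAM primer extension → HpaI digest → CE fluorescence. Bidirectional curve fit, DMSO negative control.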

Experiment [16] is described as follows: ATG_ERE_CIS: Attagene CIS-FACTORIAL HepG2 Assay for Estrogen Response Element (ERE) (AID 2282940). Conditions: HepG2 ERE cis-reporter, Attagene RNA transcript; actives raise or lower the signal. The gist of the method:
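After a 24 h chemical treatment, RNA from reporter-transfected HepG2 cells is reverse-transcribed, PCR-amplified and fluorescently labelled. Fragments separated by capillary electrophoresis give reporter signal; DMSO serves as negative control.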

Experiment [17] in a line: ATG_Ets_CIS: Attagene CIS-FACTORIAL HepG2 Assay for human Erythroblast Transformation Specific (ETS) (AID 2282941). The following applies: HepG2 ETS cis-reporter transcription, actives raise or lower the signal. The gist of the method: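 Human HepG2 hepatoma cells were transiently transfected with promoter-driven reporter constructs and treated for 24 hours. Reporter transcripts were quantified by RT-PCR with fluorescent primer extension; bidirectional curve fitting used DMSO as reference.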

Experiment [18] has as its target Hepatocyte nuclear factor 3-beta (Homo sapiens) (UniProt Q9Y261). The experiment can be described thus: ATG_FoxA2_CIS: Attagene CIS-FACTORIAL HepG2 Assay for human Forkhead box A2 (FOXA2) (AID 2282942). Conditions: HepG2 cis-reporter transcription factor activity, 24 h; actives raise or lower the signal. Summed up: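 Multiplexed cis-element reporter assay in transiently transfected HepG2. Twenty-four hours post-dosing, RNA was reverse-transcribed, amplified, FAM-labelled, HpaI-digested and separated by CE. Activity gain or loss relative to DMSO.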

Experiment [19] in a line: ATG_FoxO_CIS: Attagene CIS-FACTORIAL HepG2 Assay for human Forkhead box O (FoxO) (AID 2282943). The following applies: HepG2 Attagene cis-reporter, FoxO element, mRNA; actives raise or lower the signal. The gist of the method: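 Endogenous transcription factor activity read from multiplexed cis-promoter reporter transcripts in transiently transfected HepG2, 24 h after dosing. Reporter RNA measured via RT-PCR plus capillary electrophoresis of FAM-labeled products; gain or loss relative to DMSO.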

The nature of experiment [20]: ATG_GATA_CIS: Attagene CIS-FACTORIAL HepG2 Assay for human GATA Binding Protein (AID 2282944). Conditions: HepG2 GATA cis-element reporter, Attagene multiplex mRNA; actives raise or lower the signal. Summed up:
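Cells: HepG2, transiently transfected with cis-regulated reporter transcription units. Exposure: 24 h. Detection: RT-PCR plus capillary electrophoresis of FAM-labeled fragments. Analysis: bidirectional, DMSO as baseline.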

For orientation: AC50 means the concentration giving half of the maximal activity seen.

Sequence of Aryl hydrocarbon receptor (Homo sapiens) (P35869 whole entry, looked up): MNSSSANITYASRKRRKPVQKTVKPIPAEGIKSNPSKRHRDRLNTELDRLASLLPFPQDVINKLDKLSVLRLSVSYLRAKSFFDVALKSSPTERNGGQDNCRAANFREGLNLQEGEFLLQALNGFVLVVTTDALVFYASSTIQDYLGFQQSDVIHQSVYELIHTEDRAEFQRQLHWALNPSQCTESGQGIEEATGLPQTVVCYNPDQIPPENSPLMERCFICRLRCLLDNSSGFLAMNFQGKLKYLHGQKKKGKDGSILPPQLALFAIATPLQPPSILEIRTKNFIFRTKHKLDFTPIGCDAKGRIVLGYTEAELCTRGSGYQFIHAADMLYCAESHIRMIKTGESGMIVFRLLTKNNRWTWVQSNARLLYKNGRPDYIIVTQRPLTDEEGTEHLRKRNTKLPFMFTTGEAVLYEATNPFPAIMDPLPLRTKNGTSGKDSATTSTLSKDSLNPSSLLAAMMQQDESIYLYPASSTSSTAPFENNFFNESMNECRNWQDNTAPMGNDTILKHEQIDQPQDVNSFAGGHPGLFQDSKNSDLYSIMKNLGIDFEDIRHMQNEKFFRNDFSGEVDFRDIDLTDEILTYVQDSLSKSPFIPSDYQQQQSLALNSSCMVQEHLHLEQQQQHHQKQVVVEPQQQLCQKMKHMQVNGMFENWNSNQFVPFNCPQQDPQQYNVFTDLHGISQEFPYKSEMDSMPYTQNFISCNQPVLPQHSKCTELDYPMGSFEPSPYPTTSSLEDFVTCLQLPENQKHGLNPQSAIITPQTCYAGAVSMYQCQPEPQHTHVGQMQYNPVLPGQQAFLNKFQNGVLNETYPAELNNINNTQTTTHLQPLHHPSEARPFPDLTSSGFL
Sequence of Hepatocyte nuclear factor 3-beta (Homo sapiens) (Q9Y261 whole entry, looked up): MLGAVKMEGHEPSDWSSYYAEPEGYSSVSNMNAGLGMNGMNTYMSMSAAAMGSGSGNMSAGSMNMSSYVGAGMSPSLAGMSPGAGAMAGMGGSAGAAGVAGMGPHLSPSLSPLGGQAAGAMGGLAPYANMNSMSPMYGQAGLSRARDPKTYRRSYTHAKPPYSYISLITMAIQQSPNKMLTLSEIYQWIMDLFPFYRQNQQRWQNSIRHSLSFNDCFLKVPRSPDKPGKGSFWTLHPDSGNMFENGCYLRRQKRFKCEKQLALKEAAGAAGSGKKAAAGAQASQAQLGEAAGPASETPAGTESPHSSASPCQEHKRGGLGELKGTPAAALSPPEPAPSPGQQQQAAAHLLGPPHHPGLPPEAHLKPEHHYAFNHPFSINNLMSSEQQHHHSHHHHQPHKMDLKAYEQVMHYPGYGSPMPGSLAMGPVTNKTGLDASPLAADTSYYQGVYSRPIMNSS

Turning to `CCC(C)CO` (stereo not given), the outcome in [1], in experiment [2], in [3], in experiment [4], in experiment [5] and in experiment [6] was inactive. Moreover, the compound was called inactive in experiment [7], in experiment [8], in [9], in experiment [10], in experiment [11] and in [12]. Moreover, the result in [13], in experiment [14], in experiment [15], in [16], in experiment [17] and in [18] was inactive. Further, the compound was called inactive in experiment [19] and in experiment [20].

Regarding `OCCCc1cccnc1`, the outcome in [1], in experiment [2], in [3], in experiment [4], in experiment [5] and in experiment [6] was inactive. The outcome in experiment [7], in experiment [8], in experiment [9], in experiment [10], in experiment [11] and in experiment [12] was inactive. Besides, the outcome in [13], in experiment [14], in experiment [15], in [16], in [17] and in [18] was inactive. Besides, the outcome in experiment [19] and in experiment [20] was inactive.

Take `O=C(O)CCC(F)(F)C(F)(F)C(F)(F)C(F)(F)C(F)(F)C(F)(F)C(F)(F)F`: the compound was classed as inactive in [1], in experiment [2], in [3], in [4], in experiment [5] and in experiment [6]. Further, the compound was called inactive in [8], in experiment [9], in experiment [10], in [11], in experiment [12] and in experiment [13]. Moreover, the compound was called inactive in experiment [14], in experiment [15], in experiment [16], in experiment [17], in experiment [18] and in [19]. Moreover, the compound was called inactive in experiment [20]. Also, the half-maximal activity concentration (AC50) in experiment [7] is 94.3 µM (active).

Regarding `COCCC(=O)OC`, the result in [1], in [2], in experiment [3], in experiment [4], in [5] and in experiment [6] was inactive. Further, the call in experiment [7], in experiment [8], in experiment [9], in experiment [10], in [11] and in experiment [12] was inactive. The compound was classed as inactive in experiment [13], in experiment [14], in [15], in [16], in experiment [17] and in experiment [18]. The compound was classed as inactive in experiment [19] and in experiment [20].
